Test results taken from PubChem BioAssay AID1619 (SRMLSC, 2009).
Among all 220,000 compounds or so, about 830 (0.38%) were called active.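 How the source made its calls: active means compound inhibiting the enzyme by more than half at any dose during confirmatory dose-response retesting; inconclusive means strong single-dose inhibitors picked by rank but not retested; inactive means the rest.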 Not all results are given here. Measured potencies and affinities stand elsewhere. Residues, ends and D or L forms follow the SMILES beside them. *: point of attachment. Bz = O=C(c1ccccc1)*

These molecules were tested against Leucine aminopeptidase (Plasmodium falciparum (isolate 3D7)) (UniProt Q8IL11) (assay: P. falciparum M17LAP inhibitors, primary screen, biochemical, fluorogenic H-Leu-NHMec substrate, 1536-well (AID 1619;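 further: plate controls were full reaction with DMSO carrier for no effect and no enzyme background for full effect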)). Conditions: recombinant M17LAP, H-Leu-NHMec fluorogenic kinetic assay; at 30 µM; stronger effect = higher value.
Leucine aminopeptidase (Plasmodium falciparum (isolate 3D7)), sequence (Q8IL11 whole entry, looked up): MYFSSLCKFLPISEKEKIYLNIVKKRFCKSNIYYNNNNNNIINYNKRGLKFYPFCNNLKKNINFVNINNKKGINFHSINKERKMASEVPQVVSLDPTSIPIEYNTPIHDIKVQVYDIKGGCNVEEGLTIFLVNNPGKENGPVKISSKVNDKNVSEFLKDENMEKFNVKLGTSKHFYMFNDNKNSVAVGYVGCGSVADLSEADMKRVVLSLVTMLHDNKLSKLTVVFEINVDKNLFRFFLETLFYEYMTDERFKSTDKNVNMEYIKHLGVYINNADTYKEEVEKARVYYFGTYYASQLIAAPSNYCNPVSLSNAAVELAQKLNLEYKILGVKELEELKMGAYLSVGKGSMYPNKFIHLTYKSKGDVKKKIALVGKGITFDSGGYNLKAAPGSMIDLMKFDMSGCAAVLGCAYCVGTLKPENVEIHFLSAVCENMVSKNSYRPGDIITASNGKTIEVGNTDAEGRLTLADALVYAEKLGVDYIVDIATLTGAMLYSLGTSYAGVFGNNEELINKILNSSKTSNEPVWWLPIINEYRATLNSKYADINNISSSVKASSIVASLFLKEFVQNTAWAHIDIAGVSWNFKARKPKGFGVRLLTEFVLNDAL

inhibition, inactive:
CCn1ncc(/C=N\NC(=O)c2ccc3c(c2)c(C)c(C)n3Cc2ccccc2)c1C 8%
Cc1c(C(=O)N2CCN(Cc3ccc4c(c3)OCO4)CC2)cccc1[N+](=O)[O-] 11.8%
COc1ccc(Nc2nc(C(=O)N3CCc4cc(OC)c(OC)cc4C3)cs2)cc1 -3.32%
COc1ccc(NC(=O)COC(=O)c2ccco2)c([N+](=O)[O-])c1 -7.81%
CN(Cc1cnccn1)C(=O)CC1C(=O)NCCN1Cc1c(F)cccc1Cl (configuration not stated) 4.09%
CCc1ccc(NC(=O)N[C@H](C(=O)O)C(C)CC)cc1 (some centres not stated) -1.8%
CCc1ccc(C(=O)NC(C(=O)O)C(C)C)cc1 (configuration not stated) 56.2%
CCCCc1ccc(NC(=O)C(C)CC)cc1 (configuration not stated) 4.63%
CCCCc1ccc(NC(=O)N[C@@H](CC(C)C)C(=O)O)cc1 -4.28%
CCCCc1ccc(NC(=O)N[C@@H](C)C(=O)O)cc1 -2.39%
CCCCCOc1ccc(C(=O)NC(C(=O)O)C(C)C)cc1 (configuration not stated) 46.7%
CC(C)(C)NC(=O)CN(Cc1ccc(F)cc1)C(=O)Cn1nnc(-c2ccc(F)cc2)n1 2.63%
Cc1cccc(OCCCOc2cccc3cccnc23)c1C -0.78%
C[C@@H](C(=O)N1CCN(C(=O)OC(C)(C)C)CC1)n1cc(CCC(=O)O)nn1 3.71%
Cc1ccc(SCCn2nc(C(=O)O)c3ccccc3c2=O)cc1 11.2%
Cc1cccc(NS(=O)(=O)c2ccc3c(c2)NC(=O)CC(=O)N3)c1 0.82%
O=C(Nc1sc2c(c1C(=O)O)CCCCC2)c1ccccc1 54.2%
CCOC(=O)c1ccc(NC(=O)c2c(NC(=O)CCC(=O)O)sc3c2CCCCC3)cc1 4.02%
COc1ccc(NC(=O)c2c(NC(=O)CCC(=O)O)sc3c2CCCCC3)cc1 46%
Cc1ccccc1C(=O)Nc1sc2c(c1C(=O)O)CCC2 25.7%
COc1ccccc1NC(=O)c1c(NC(=O)CCC(=O)O)sc2c1CCCCC2 12%
CCOc1ccccc1NC(=O)c1c(NC(=O)CCC(=O)O)sc2c1CCCCC2 3.19%
O=C(NCCC(c1ccccc1)c1ccccc1)c1cnccn1 -1.23%
COc1ccc(C)cc1NC(=O)C(OC(=O)CNC(=O)c1ccc(Br)cc1)c1ccccc1 (configuration not stated) -14.5%
CN(C)S(=O)(=O)c1ccc(NC(=O)Cn2ccsc2=N)cc1 0.8%
c1ccc(-c2nc(NCC3CCCO3)c3oc4ccccc4c3n2)cc1 (configuration not stated) -4.77%
Cc1noc(C)c1COc1ccc(C(=O)OCC(=O)Nc2ccc3c(c2)OCO3)cc1 4.59%
COc1ccc2[nH]c(C)c(CCNC(=S)Nc3ccc(F)cc3)c2c1 -5.1%
O=C(Cn1cc2c(n1)CCCC2)N1CCc2ccccc21 3.11%
COc1ccccc1N1CC(C)C(=O)NC1=S (configuration not stated) 8%
Cc1ccccc1C(=O)NCC(=O)NNC(=S)NC(=O)c1ccccc1C 63.2%
Cc1ccccc1C(=O)NNC(=S)NC(=O)c1ccc(Cl)cc1Cl 90.7%
Cc1onc(-c2ccccc2)c1C(=O)NC(=S)NNC(=O)c1ccc(O)cc1 14.3%
Cc1ccccc1C(=O)NC(=S)NCC(=O)c1ccccc1 0.75%
Cc1onc(-c2ccccc2)c1C(=O)NNC(=S)NC(=O)c1ccc(Br)cc1 44.1%
Cc1ccccc1C(=O)NNC(=S)NC(=O)c1cccnc1 80.7%
Cc1ccc(NC(=O)CN(c2ccccc2)S(=O)(=O)N(C)C)cc1 -5.3%
CCOC(=O)c1cnc2c(C(F)(F)F)cccc2c1N1CCOCC1 6.02%
C/C(CC(=O)N(C(C)C)C(C)C)=N\NC(=O)COc1ccc(Cl)cc1Cl 7.13%
Cc1ccc(C(=O)Nc2ccc3cn[nH]c3c2)cc1S(=O)(=O)N1CCCCC1 4.67%
CCOC(=O)NC(=O)CSc1nnnn1-c1ccccc1 0.74%
OCC(O)C1OC(Nc2ccc(Cl)cc2)C(O)C1O (configuration not stated) 2.43%
Cc1nn(S(=O)(=O)c2cccc([N+](=O)[O-])c2)c(C)c1Br 10.8%
Cc1ccc(NC(=O)COC(=O)Cn2c(C)csc2=O)cc1C 4.89%
Nc1nn(-c2ccccc2)c(N)c1N=Nc1ccccc1 -19.2%
Nc1n[nH]c(N)c1N=Nc1ccc(Cl)cc1Cl 47.6%
Nc1n[nH]c(N)c1N=Nc1ccc2c(c1)OCO2 -3.08%
Nc1nn(-c2ccccc2)c(N)c1N=Nc1cccc(F)c1 -3.61%
COC(=O)c1ccccc1N=Nc1c(N)n[nH]c1N 12.4%
Cc1[nH]nc(N)c1N=Nc1ccc(Br)cc1 -1.99%
Nc1n[nH]c(C2CC2)c1N=Nc1ccc(Cl)cc1 18.4%
COc1ccc(N=Nc2c(N)n[nH]c2N)cc1 9.88%
Cc1ccc(S(=O)(=O)N2CCOCC2)cc1NC(=O)CN1CCN(c2ccc(O)cc2)CC1 -10.2%
Cc1nn(Cc2c(Cl)cccc2Cl)c(C)c1NC(=O)CCCn1nc(C)c([N+](=O)[O-])c1C -7.34%
CCOc1ccc(NC(=S)NN2C(C)CCCC2C)cc1 (configuration not stated) -3.03%
C[C@@H]1NC(=O)c2cc([N+](=O)[O-])cc(I)c2OCC[C@@H](C(N)=O)NC(=O)[C@H](CCCCN)NC1=O 21.6%
CCCCC(=O)NC(=S)Nc1cccc(NC(=O)c2ccccc2)c1 2.99%
O=C(NCc1ccc2c(c1)OCO2)C1CCC(CNc2c(N3CCCC3)c(=O)c2=O)CC1 (configuration not stated) 9.79%
Cc1noc(C)c1CSCc1ccc(Cl)cc1 2.99%
COc1ccc(-c2nc(=S)n3ccsc3n2)cc1OC -2.9%
O=C(NCc1ccccc1)N1CCN(c2ccc(F)cc2)CC1 13.1%
O=C(c1ccc(S(=O)(=O)N2CCOCC2)cc1)N1CCOCC1 -9.29%
Cc1cc(C)cc(-n2c(SCC(=O)NCc3ccc4c(c3)OCO4)nc3ccccc3c2=O)c1 19.8%
O=C1CCCC/C1=C/Nc1ccc(S(=O)(=O)Nc2ncccn2)cc1 6.19%
Cc1cc(C)nc(NS(=O)(=O)c2ccc(Br)cc2)n1 15.3%
C=CCOC(=O)c1c(C)nc2cc3c(cc2c1C)OCO3 9.48%
Cc1ccc(C(=O)CC(C(=O)O)n2cnc([N+](=O)[O-])n2)cc1 (configuration not stated) 11.1%
O=C(NCc1cccs1)C(=O)c1cn(CC(=O)N2CCCC2)c2ccccc12 24.7%
O=C(c1ccco1)c1cn(CC(=O)N2CCCCC2)c2ccccc12 33.5%
CCN(CC)C(=O)Cn1cc(C(=O)C(=O)NCc2ccco2)c2ccccc21 25.3%
O=C(NCc1ccco1)C(=O)c1cn(CC(=O)N2CCCCC2)c2ccccc12 8.43%
Cc1ccc(N=C(NO)c2nonc2N)c(C)c1 14.3%
O=C(Cn1c(=O)oc2ccccc21)NCCc1ccccc1Cl 1.7%
NC(=S)c1ncc(C(F)(F)F)cc1Cl -12.7%
CC(C)NC(=O)c1cnc(Sc2ncc(C(F)(F)F)cc2Cl)n1C 6.92%
O=C(c1cc[n+]([O-])cc1)N1CCc2c([nH]c3ccccc23)C1c1ccccc1Cl (configuration not stated) 15.1%
O=C(c1nc(-c2ccccc2)n(-c2ccccc2)n1)N1CCN(S(=O)(=O)c2ccccc2)CC1 -12.4%
CCOc1ccc(C(=O)NCC(=O)OCc2cc(C(C)=O)ccc2OC)cc1 3.31%
CCC(C)C(NC(=O)c1ccccc1NC(=O)c1ccco1)C(=O)NNC(=O)c1ccncc1 (configuration not stated) 3.96%
CCc1ccc(Nc2cnn(C34CC5CC(CC(CC(=O)O)(C5)C3)C4)c(=O)c2Cl)cc1 53.3%
O=C(O)C12C[C@H]3C[C@@H](C1)CC(n1ncc(N4CCN(c5ccccc5)CC4)c(Cl)c1=O)(C3)C2 36.9%
O=C(O)C12CC3CC(C1)CC(n1ncc(N4CCN(c5ccccc5)CC4)c(Cl)c1=O)(C3)C2 61.6%
Cc1cccc(Nc2cnn(C34CC5CC(CC(CC(=O)O)(C5)C3)C4)c(=O)c2Cl)c1 39.2%
Cc1cc(C)cc(Nc2cnn(C34CC5CC(CC(CC(=O)O)(C5)C3)C4)c(=O)c2Cl)c1 45.8%
CC(=O)c1ccc(Nc2cnn(C34CC5CC(CC(CC(=O)O)(C5)C3)C4)c(=O)c2Cl)cc1 46.4%
CCOC(=O)c1csc(NC(=O)CSc2nnnn2-c2ccc(OC)c(OC)c2)n1 11.3%
COc1cccc(-n2c(SCC(=O)N3CCCCC3)nc3c([nH]c4ccccc43)c2=O)c1 -3.56%
CC(=O)NC(Cc1ccccc1)C(=O)NC1CCN(C(=O)c2ccc([N+](=O)[O-])cc2)CC1 (configuration not stated) -3.72%
O=C(NC(Cc1ccccc1)C(=O)NC(Cc1ccccc1)C(=O)O)c1ccccc1 (stereo not drawn) (Bz-Phe-Phe-OH; configuration not given here) 45.6%
O=C(O)CCC(NC(=O)C(Cc1ccc2c(c1)OCO2)NC(=O)c1ccccc1)C(=O)O (configuration not stated) 46.2%
O=C(O)c1ccc(-n2cccc2/C=C2/NC(=O)N(c3ccccc3)C2=O)cc1 11.3%
O=C(O)c1ccc(COc2ccccc2/C=C2/NC(=O)N(c3cccc(Cl)c3)C2=O)cc1 7.83%
